Assay results as given in PubChem BioAssay (NCI).
About 79,000 compounds went through this panel and 15% of them were active in at least one assay; those are over-represented in the sample as a whole. A number with no mark means an inactive call. Calls of active or inactive are those of the source. Cut-off read from the data, not from the text of the source: active = growth inhibition above about 70%; inactive = the rest.

Columns and labels:
[1] = NCI Yeast Anticancer Drug Screen. Data for the rad50 strain (AID 155);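 note: 0% = growth of vehicle-only cultures of the same strain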; conditions: S. cerevisiae rad50 strain growth inhibition; at 50.0 µM; stronger effect = higher value
In short: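 Compounds were tested on a yeast strain with an engineered DNA damage repair alteration; the reported value is growth inhibition normalised to vehicle treatment.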

[2] = NCI Yeast Anticancer Drug Screen. Data for the mec2-1 strain (AID 157); conditions: S. cerevisiae mec2-1 strain, at 50.0 µM, stronger effect = higher value
In short: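 Test agents were screened against the mec2-1 yeast strain, with defined DNA repair or cell cycle alteration. Growth was scored as inhibition against vehicle-only controls.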

[3] = NCI Yeast Anticancer Drug Screen. Data for the sgs1 mgt1 strain (AID 161);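 note: 0% = growth of cultures given vehicle only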; conditions: S. cerevisiae sgs1 mgt1 strain, at 50.0 µM, stronger effect = higher value
In short: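 Read-out: growth inhibition vs vehicle controls. Cells: mutant yeast strain deficient in DNA damage repair.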

[4] = NCI Yeast Anticancer Drug Screen. Data for the cln2 rad14 strain (AID 165);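 note: 0% = growth equal to vehicle treated cultures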; conditions: S. cerevisiae cln2 rad14 strain, at 50.0 µM, stronger effect = higher value
In short: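 Growth of compound-exposed yeast (cln2 rad14 genotype) measured and expressed as inhibition relative to vehicle.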

[5] = NCI Yeast Anticancer Drug Screen. Data for the bub3 strain (AID 167); conditions: S. cerevisiae bub3 mutant strain, at 50.0 µM, stronger effect = higher value
In short: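 Growth of a checkpoint-deficient yeast mutant is measured after compound exposure. Values represent inhibition relative to vehicle.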

[6] = NCI Yeast Anticancer Drug Screen. Data for the mlh1 rad18 strain (AID 175); conditions: S. cerevisiae mlh1 rad18 strain growth inhibition; at 50.0 µM; stronger effect = higher value
In short: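 In this whole-cell yeast screen, a strain with altered DNA damage repair is challenged with compound, and its growth is measured against matched vehicle-treated controls.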

Structure (SMILES) | growth inhibition [1] | growth inhibition [2] | growth inhibition [3] | growth inhibition [4] | growth inhibition [5] | growth inhibition [6]
CO/C(=N\N=C\c1ccccc1F)c1ccncc1 | -25.9% | -64.8% | -70.8% | 1.7% | -28.6% | -60.6%
O=C1C(Cl)C(c2ccc(O)cc2)N1n1cnc2ccccc2c1=O (stereo unspecified) | 56.6% | 37.9% | 59.4% | 31.9% | 32.8% | 36.6%
Nc1cc([N+](=O)[O-])ccc1N1C(=O)CCCC1=O | -15.2% | -4.95% | -10.1% | -5.8% | 5.85% | 12.4%
OC1CCCC2OC2CC1 (stereo unspecified) | 0.4% | 6.55% | -9.5% | 11.7% | 7.25% | 13.9%
c1ccc2c(c1)c1c(n2CCOCCN2CCCC2)CCCC1 | 21.6% | 2.6% | 2.45% | 27% | 0% | -55.8%
CC1(C)C2CCC3CC(CCC#N)CCC3C21C#N (stereo unspecified) | -32.2% | -11.2% | -8.8% | -34.5% | -37.8% | -23.1%
CC1=C(CC2C(=O)N(c3ccccc3)S(=O)(=O)NC2C)C(=O)N(c2ccccc2)S(=O)(=O)N1C (stereo unspecified) | 20.1% | 4% | -14% | -17.1% | -1.65% | 8.5%
C=CCC1CCC/C1=N\O (stereo unspecified) | -13.4% | 10.4% | 17.3% | -12.2% | -3.15% | 3.9%
COc1ccc(-c2nn(CCO)c(=O)c(C#N)c2-c2ccc(OC)cc2)cc1 | 28.9% | 1.3% | 6.65% | 7.3% | 13.7% | 5.9%
CC(NNC(=O)c1ccncc1)c1ccc(Cl)cc1Cl (stereo unspecified) | -19.9% | 9.15% | -21.6% | 22.6% | 13.8% | -16.1%
O=C(c1ccccc1)c1oc2ccc(Br)cc2c1-c1cnn(-c2ccccc2)c1 | 29.2% | -9.5% | 11.9% | 15.1% | -3.85% | 22.1%
CC(C)=Cc1cc(-c2cc(C=C(C)C)[nH]n2)n[nH]1 | -35.4% | -2% | -20.4% | -24.6% | -9.2% | -11.9%
Cc1ccc(C)c(NC(=O)CCC(=O)CC(=O)C(C)(C)C)c1 | -3.25% | 8.35% | 5.3% | 15.5% | -6.4% | 12.7%
O=c1c2c(-c3cc(-c4ccccc4)nc4[nH]n(-c5ccccc5)c(=O)c34)cc(-c3ccccc3)nc2[nH]n1-c1ccccc1 | 0.45% | -6.2% | 0.35% | -38.5% | 4.85% | -22.6%
CC(C)C12Cc3c(ccc4ccccc34)OC1(C)Oc1ccc3ccccc3c1C2 (stereo unspecified) | 18.6% | -17.4% | -13.5% | 20.1% | -6.8% | 7.05%
COC(=O)C(=[N+]=[N-])C(=O)c1ccccc1[N+](=O)[O-] | 30.5% | 27.4% | 15.8% | 18.5% | 6.9% | 14.5%
O=S1c2ccccc2Sc2ccccc21 | 2.65% | -8.4% | -5.05% | 1.6% | -2% | -2.25%
CN(/N=C/c1ccc(O)c(/C=N/N(C)c2ccccn2)n1)c1ccccn1 | -9.45% | 8% | -3.35% | -11.9% | -2.7% | 8.3%
CCC(Cc1ccccc1)OC(=O)c1ccccc1C(=O)O (stereo unspecified) | -16.2% | -10.8% | 8% | -43.3% | -6.85% | 1.9%
CC(=O)CC(=O)N1CCCC(C)C1 (stereo unspecified) | -2.85% | -40.8% | -38.5% | 9.1% | -10.9% | 1.3%
Nc1nc(Cc2ccccc2)cs1 | 24.7% | 24.7% | 16.1% | 7.5% | 3.35% | 12.6%

Structure (SMILES) | growth inhibition [1] | growth inhibition [2] | growth inhibition [3] | growth inhibition [4] | growth inhibition [5] | growth inhibition [6]
COC(=O)c1nc(N)[nH]c(=O)c1-c1ccc(Cl)cc1 | -9.5% | -21.9% | -10.9% | 14.8% | -12.7% | -47.8%
CSc1nc(N)c(C(N)=O)cc1C#N | 5.45% | 2.6% | -5.4% | -32.8% | -16.6% | 8.55%
C(=C/c1ccc(-c2ccccc2)cc1)/c1ccc(-c2ccccc2)cc1 | -4.5% | -13.4% | 11.2% | -23.3% | 24.4% | -2.45%
O=C1CCCc2c(O)ccc(O)c21 | 5.2% | 2.8% | -2.6% | 11.4% | 8.15% | 28.4%
CN(C)N=Nc1c(F)cc(F)c(F)c1F | 4.75% | 3.35% | -9% | -14.2% | 7.3% | -4.05%
CCCCCCCCCCCCSCCO | 20.9% | 10.8% | 39% | 31.4% | 17.1% | 39%
C=CCOC(C)n1c(C)cc(=O)n(C(C)OCC=C)c1=O (stereo unspecified) | -56.6% | -26.8% | -46.6% | -38.5% | -44.9% | -29.8%
CC1(C)N=C(/C(Cl)=[N+](/[O-])C(=O)c2ccc(Cl)cc2)C(C)(C)N1O | -21.1% | -26.9% | -24.1% | -7.3% | -38.6% | -8.4%
NC(=S)N/N=C/c1ccccc1S(=O)(=O)O | 1.9% | -12.8% | -9.75% | -16.2% | 0.05% | -4.7%
CC[N+](C)(CC)c1cccc(OC(=O)N2CCCCC2)c1 | 7.8% | 3.45% | 16.4% | 0.2% | -4.75% | -16.9%
CCCCCCCCCCCCCCCC(=O)NOCc1cscn1 | -0.8% | -29.1% | -3.25% | -22.1% | -12.8% | 6.1%
O=C(CCCSCCCC(=O)N/N=C/c1ccccc1O)N/N=C\c1ccccc1O | 4.7% | -0.5% | 4.95% | 0.75% | 6.65% | 19.8%
O=C1CC(CC(=O)c2ccc(Br)cc2)C(=O)/C1=C(/O)c1ccc(Br)cc1 (stereo unspecified) | 21.7% | 14.2% | 36.8% | 38% | 22.9% | 48.8%
CC(=O)Nc1ccc(N(C)C)cc1Cl | -24.6% | -17.2% | -13.7% | -17.1% | -1.8% | -16.1%
CN1CCN(CC2C(=O)C3CCC2C3)CC1 (stereo unspecified) | 4.6% | -20.4% | -18.4% | -7.85% | -22.7% | -10.3%
CC(SC(=S)Nc1ccc(Cl)cc1)C(=O)O (stereo unspecified) | 39.5% | 1.15% | 24.8% | -42% | 4.8% | 12.3%
CCOC(=O)C1CC1OCc1ccccc1 (stereo unspecified) | -0.2% | 11.7% | 4.9% | -15.9% | 4% | 5.3%
OCC1OC(n2c(=S)[nH]c3ccccc32)C(O)C1O (stereo unspecified) | 9.4% | -0.9% | 5.4% | 1.2% | 4.4% | 7.4%
C=C1CCC2[C@@H](CCC3[C@]2(C)CCC[C@]3(C)C(=O)OC)[C@@H]1CC=O (stereo partly specified) | 11.4% | 10.2% | 9.25% | 23.4% | 9.5% | 14.8%
Clc1ccc(C2NC(c3ccccc3)c3c(ccc4ccccc34)O2)cc1Cl (stereo unspecified) | 86.2% (active) | 92.6% (active) | 92.2% (active) | 88.2% (active) | 90.5% (active) | 92.1% (active)
